Screening results as filed in PubChem.
An excerpt weighted towards active compounds, which were near 7.3% of everything screened.
Tau fibril ThT: blocks human tau fibril formation measured by thioflavin T; actives 2.1% (n = 270,000); Potency, µM (doses to about 57.4 µM), for inactives: top-dose activity, negative = inhibition, hits mostly inhibitors; P10636; recombinant tau K18 P301L, heparin-induced fibrillization, ThT fluorescence; also: nearly all actives have a fitted effect of over 55% in size
Target sequence (P10636 561-689 P618L limits assumed): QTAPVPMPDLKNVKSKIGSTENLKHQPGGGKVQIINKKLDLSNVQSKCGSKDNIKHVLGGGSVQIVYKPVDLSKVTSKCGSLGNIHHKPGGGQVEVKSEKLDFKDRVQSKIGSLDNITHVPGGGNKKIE
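Heparin-induced (20 uM) aggregation of recombinant human K18 P301L tau, 15 uM unlabeled with 0.24 uM labeled, pH 7 acetate buffer, 6 hr at 37 C with compound. Fibrils quantified by 30 uM ThT fluorescence after 1 hr ambient incubation.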
Tau fluor cs: counter-screen for tau fibril formation inhibitors; Potency, µM (titrated, usually from 57.7 µM), for inactives: at the highest dose activity change, negative = decrease; AID 1463; tau K18 P301L Alexa594 fluorescence, heparin fibrillization; actives 0.93% (n = 280,000); also: nearly all actives have a fitted effect of over 55% in size
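Human tau K18 P301L (15 uM unlabeled, 0.24 uM Alexa 594-labeled) in 100 mM sodium acetate pH 7 with 20 uM heparin, 6 hr at 37 C. ThT 30 uM added, 1 hr ambient; Alexa 594 FP and total fluorescence read at 555/632 nm.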
RORgamma inh: inhibitors of mouse ROR gamma transcriptional activity; Drosophila S2 Gal4-RORgamma UAS-luciferase reporter, 20 h; P51450; Potency, µM (doses to about 53.6 µM), without a hit: at the highest dose activity change, negative = inhibition, hits mostly inhibitors; AID 2551; actives 5.4% (n = 310,000); also: nearly all actives have a fitted effect of over 60% in size
Target sequence (P51450 whole entry, looked up, the tested form may be a part): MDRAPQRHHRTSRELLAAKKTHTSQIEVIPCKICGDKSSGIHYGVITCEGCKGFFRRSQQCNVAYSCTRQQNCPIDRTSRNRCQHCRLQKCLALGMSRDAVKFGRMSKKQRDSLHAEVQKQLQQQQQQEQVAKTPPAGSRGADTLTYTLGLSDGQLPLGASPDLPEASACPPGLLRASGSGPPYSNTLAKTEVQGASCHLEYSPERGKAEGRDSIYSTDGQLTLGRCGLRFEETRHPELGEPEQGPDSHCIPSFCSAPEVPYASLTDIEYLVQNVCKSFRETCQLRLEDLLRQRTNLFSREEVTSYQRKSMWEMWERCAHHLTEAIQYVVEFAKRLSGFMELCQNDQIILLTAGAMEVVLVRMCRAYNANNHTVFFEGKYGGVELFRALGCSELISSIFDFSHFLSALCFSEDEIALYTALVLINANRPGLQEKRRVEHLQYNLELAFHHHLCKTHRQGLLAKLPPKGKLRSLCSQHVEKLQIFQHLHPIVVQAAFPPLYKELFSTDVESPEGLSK
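Stable Schneider cell line, Gal4 DNA-binding domain fused to ROR gamma, UAS-luciferase. Cmpd 1 hr RT → CuSO4 700 uM final → 20 hr RT → luciferase reagent 10 min → luminescence.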
Tau FP inhib: tau fibrillization inhibition (FP); P10636; K18 P301L tau heparin fibrillization, Alexa594 FP, 6 h; Potency, µM (titrated, usually from 57.7 µM), for inactives: at the top dose activity, negative = inhibition, hits mostly inhibitors; actives 0.39% (n = 280,000); also: nearly all actives have a fitted effect of over 55% in size
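Steps: dispense K18 P301L tau (15 uM plus 0.24 uM Alexa 594 tracer, final) in pH 7 sodium acetate; add compound; add heparin (20 uM final); incubate 6 hr, 37 C; add ThT (30 uM final); after 1 hr ambient, read FP.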
Gal4-VP16 FLuc: Gal4-VP16 reporter inhibition counter-screen | Drosophila S2 Gal4-VP16 UAS-luciferase, luminescence, 20 h | Potency, µM (titrated, usually from 53.6 µM), without a hit: at the highest dose activity, negative = inhibition, usual class: inhibitors | actives 3.5% (n = 310,000) | AID 2546;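 also: Gal4-VP16 expression switched on by copper sulfate through the metallothionein promoter; nearly all actives have a fitted effect of over 50% in size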
Starred values were filed as active, the others as inactive; ? = inconclusive; . = no result given; [ ] = remark or other dose. Calls follow the shape of the dose curve; as a rule, active = well fitted curve in the direction sought with a large enough effect; inconclusive = small, poorly fitted or top-dose-only effect, or another doubt; inactive = no such curve, though single readings can be large; an effect the other way counts as inactive or inconclusive. % is scaled to controls: 0 for no effect and ±100 for the full control effect; potency is read from the fitted curve at half-maximal effect.

SMILES	Tau fibril ThT	Tau fluor cs	RORgamma inh	Tau FP inhib	Gal4-VP16 FLuc
Cc1nc(N2CCOCC2)c2cc(-c3ccccc3)sc2n1	-20%	-14%	10%	-8%	-3%
CCOC(=O)c1c(-c2ccc(C)o2)csc1NC(=O)CSc1nnnn1-c1ccccc1	-10%	4%	11µM*	1%	7.9µM*
COC(=O)N/N=C/c1cc(C)n(-c2ccccc2)c1C	-12%	-9%	16%	5%	-3%
CCN1C(=O)/C(=C2\SC(=S)N(NC(=O)c3ccccc3O)C2=O)c2ccccc21	20µM*	20µM*[quencher]	5%	?	-7%
CC(C)CCCCCCNC(=S)Nc1ccc(S(=O)(=O)N2CCOCC2)cc1	15%	?	?	25µM*	?
Cc1cccc(NC(=O)CN(C)S(=O)(=O)c2ccc3c(c2)CCC(=O)N3)c1C	2%	-4%	.	6%	.
COc1ccc(NC(=O)NC23CC4(C)CC(C)(CC(C)(C4)C2)C3)cc1OC	?	13µM*[quencher]	30%	4%	-12%
CCOCCn1c(COc2ccccc2)nc2ccccc21	-3%	-3%	?	3%	-6%
CC(=O)c1cccc(NC(=O)c2nc(-c3ccccc3)n(-c3ccccc3C)n2)c1	2%	-9%	.	5%	.
Cc1ccc(CNC(=O)c2c(C)oc3ncnc(N4CCOCC4)c23)cc1	-11%	-15%	.	-13%	.
Cc1csc(NC(=O)CSCC(=O)O)c1-c1nc2ccccc2s1	-9%	-12%	-42%	11%	8.9µM*
Cc1cc2[nH]c(=O)cc(-c3ccccc3)n2n1	.	.	11µM*	.	18µM*
Cn1c(=O)c2c(-c3ccccc3Br)n(CCc3ccccc3)cc2n(C)c1=O	?	-11%	.	1%	.
Cc1ccccc1NC(=S)NCCc1ccccn1	-7%	0%	16µM*	-1%	?
COc1ccc(OC)c(NC(=O)Nc2cccc(OCc3cc(=O)n4cc(C)ccc4n3)c2)c1	?	13µM*[quencher]	.	?	.
FC(F)(F)c1cc(NC(=S)NC(c2ccccc2)c2ccccc2)cc(C(F)(F)F)c1	4%	-23%	-20%	?	?
O=C(O)c1cccc(/C=C2/C[C@@H]3[C@@H](/C=C/[C@@H](O)C4CCCCC4)[C@H](O)C[C@@H]3O2)c1	.	.	22%	.	-9%
CCC(O)C1CCN(C(=O)c2ccc(OC3CCN(Cc4ccccn4)CC3)cc2)CC1 (configuration not stated)	.	.	-21%	.	-4%
COc1ccc(OC)c(NC2=C(c3ccccc3)C(=O)c3ccccc32)c1	14µM*	?	.	8%	.
Cc1ccc(NC(=S)NCc2ccc(S(N)(=O)=O)cc2)c(C)c1	7%	-1%	19%	-14%	-7%
COc1ccc(-c2ccc(/C=C3/C(=N)N4C(C)=CSC4=NC3=O)o2)c([N+](=O)[O-])c1	2.2µM*	?	11µM*	-10%	?
Cn1c(N)c(C#N)c2c(c1=S)CSC(C)(C)C2	?	-24%	-4%[10 µM]	2%	1%
CCCCN1C2CCCC1CC(NC(=O)c1cccc(OC)c1)C2 (configuration not stated)	.	.	28%[1.91 µM]	.	-1%
COc1cccc(NS(=O)(=O)c2ccc3[nH]cc(C(=O)NC(C)c4ccccc4)c(=O)c3c2)c1 (configuration not stated)	11%	?	.	7.9µM*	.
CS(=O)(=O)c1ccc(CNC(=O)[C@@H]2C[C@H]2[C@@H](NP(=O)(c2ccccc2)c2ccccc2)c2ccccc2)cc1	-8%	4%	?	5%	-2%
SMILES	Tau fibril ThT	Tau fluor cs	RORgamma inh	Tau FP inhib	Gal4-VP16 FLuc
CNC(=S)N/N=C/c1cn(CCOc2cccc(OC)c2)c2ccccc12	?	?	1µM*	15%	5µM*
Nc1nn2c(-c3ccccc3)cc(=O)[nH]c2c1N=Nc1ccc(Br)cc1	2.2µM*	-23%	-18%	9%	-7%[10 µM]
Cc1ccccc1NC(=S)Nc1ccccn1	-7%	-10%	0.5µM*	-2%	1.6µM*
COCCn1c(=O)c(-c2ccc(OC)cc2)nc2cnc(OCc3ccccc3)nc21	.	.	-3%	.	0%
Cc1ccc(-c2nnc(Nc3ccc(Br)cc3)c3ccccc23)cc1S(=O)(=O)NCC1CCCO1 (configuration not stated)	7%	?	.	?	.
Cc1c(Cl)cccc1NC(=S)NCCC(C)C	1%	-8%	4.5µM*	0%	6.3µM*
O=c1c2[nH]c3ccc(F)cc3c2ncn1CCC1=CCCCC1	-2%	4%	13%	-5%	-5%
COc1ccc(C2C(C(N)=O)=C(C)Nc3nc(CCCO)nn32)cc1OC (configuration not stated)	.	.	12%	.	-2%
CCCCCOc1ccc(Br)cc1CSC(=N)N	-14%	-9%	-75%	5%	7.1µM*
COc1cc(SC)ccc1C(=O)Nc1ccc(Br)cn1	-15%	-19%	2µM*	-13%	7.9µM*
CNc1nc(-c2c[nH]c3ccccc23)cs1	25µM*	28µM*[quencher]	?	?	3%
c1ccc(CCNc2nc(-c3ccccn3)nc3ccccc23)cc1	-1%	-20%	0.25µM*	-1%	4.5µM*
CCOC(=O)c1cnn(-c2ccc(C(=O)Nc3cccc(C(C)=O)c3)cc2)c1N	-6%	0%	.	2%	.
Cc1cc(-c2nnc(SCC(=O)Nc3nc(-c4ccccc4)cs3)o2)no1	?	-9%	14µM*	-2%	-10%
CC1CCN(c2nc(-c3cccnc3)nc3scc(-c4ccccc4)c23)CC1	-7%	-5%	46%	3%	?
Cc1c(Cl)cccc1NC(=S)NCc1cccs1	2%	-9%	4.5µM*	-11%	7.1µM*
COc1ccc(C(=O)Nc2nc3c(s2)Cc2c(Br)ccc(OC)c2-3)cc1OC	?	-27%	.	-7%	.
Cc1c(C(=O)NCc2ccccc2Cl)sc2nc3n(c(=O)c12)CCCCC3	-12%	-12%	.	?	.
COc1cc2c3nnc(-c4ccc(F)cc4)c-3cn(Cc3ccc(F)cc3)c2cc1OC	?	-21%	?	?	5%
CSc1nn(CC(=O)Nc2ccc(C)cc2C)c(N)c1S(=O)(=O)c1ccc(Cl)cc1	-1%	?	.	?	.
Cc1cc(Nc2ccccc2)n2nc(C)c(-c3ccccc3)c2n1	.	-25%	13%	5%	4%
CC(NC(=S)NC1CCCCC1)c1ccc(C(C)(C)C)cc1 (configuration not stated)	.	.	1.6µM*	.	2µM*
CCOc1ccc(C2C(C(=O)C3CC3)N3C=C(C#N)C=CC3C2(C#N)C#N)cc1 (configuration not stated)	16µM*	-24%	?	?	?
Cc1ccc(NC(=O)CSc2n[nH]c(-c3ccccn3)n2)cc1	.	.	4.5µM*	.	5.6µM*
